Most compounds without a hit are left out; they make up all but 3.4% or so of the library.
TEAD-YAP inh: TEAD-YAP interaction inhibition | inhibition, % at 9.12 µM | HEK-TIYL cells, TEAD-Gal4/YAP UAS-luciferase luminescence | 640,000 compounds, 1.4% hits | AID 1259422; in the data active = inhibition above about 32%;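 also: 0% = median of test compound wells and 100% = reference inhibitor wells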
GPR151 activ: human GPR151 activation | Q8TDV0 | activation, % at 11.2 µM | 650,000 compounds, 1% hits | PathHunter beta-arrestin GPR151 cells, luminescence; in the data active = activation above about 4.9%;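 also: 0% = median of compound wells and 100% = cells with positive control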
Target sequence (Q8TDV0 whole entry, looked up): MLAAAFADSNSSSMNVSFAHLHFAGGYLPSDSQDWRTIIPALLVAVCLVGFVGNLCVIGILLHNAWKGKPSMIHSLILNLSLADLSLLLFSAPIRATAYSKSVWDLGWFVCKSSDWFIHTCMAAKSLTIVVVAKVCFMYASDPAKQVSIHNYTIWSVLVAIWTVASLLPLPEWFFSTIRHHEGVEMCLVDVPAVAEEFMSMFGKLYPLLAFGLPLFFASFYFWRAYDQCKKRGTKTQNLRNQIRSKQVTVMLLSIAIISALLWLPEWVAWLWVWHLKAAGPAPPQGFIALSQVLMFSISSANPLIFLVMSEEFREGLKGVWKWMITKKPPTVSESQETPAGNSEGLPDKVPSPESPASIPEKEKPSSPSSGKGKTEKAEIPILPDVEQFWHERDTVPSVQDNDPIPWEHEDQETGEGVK
FBW7 act: activators of human E3 ligase FBW7 | Q969H0 | AlphaScreen FBW7–phospho-cyclin E peptide binding, activator screen | normalized activity (activation), % at 26.1 µM | 650,000 compounds, 0.13% hits | AID 1259310; in the data active = normalized activity above about 1.9%;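 also: purified mutant Fbw7 with reduced substrate affinity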
MITF inh: inhibitors of human MITF; AlphaScreen MITF homodimerization, bead proximity signal; inhibition, % at 2.6 µM; 650,000 compounds, 0.91% hits; AID 1259374; in the data active = inhibition above about 50%;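 also: 0% = vehicle wells with protein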
GPR151 confirm: human GPR151 activation, confirmation screen | 6,700 tested, under 10 active | activation, % at 11.2 µM | AID 1508609 | GPR151 PathHunter beta-arrestin cells, luminescence, 90 min; % of EA-reagent control over plate median | shares compounds with GPR151 activ;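 active = mean percent activation across replicates above the confirmation screen cutoff of 4.91%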
GPR119 counter: activates human GPR119 in a GPR151 counter-screen; activation, % at 11.2 µM; shares compounds with GPR151 activ; GPR119 PathHunter beta-arrestin cells, luminescence, 90 min; 0 = compound-well median, 100 = enzyme-acceptor control; 6,700 compounds, 0.3% hits;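 active = mean percent activation in the counterscreen above 29.09%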;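 also: counterscreen on off-target GPR119 to flag nonselective hits from the GPR151 activator screen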
* hit, by the source's call; ! = not confirmed by another sample.

How did Oc1c(/C=N/n2cnnc2)cc(Br)c2ccccc12 do in these assays?
TEAD-YAP inh: 1.4; GPR151 activ: -0.5; FBW7 act: 0.0; MITF inh: 2.8

Results for Cc1ccc(NC(=O)C2CCN(S(C)(=O)=O)CC2)cc1 ?
TEAD-YAP inh: 11.7; GPR151 activ: 10.0*; FBW7 act: 0.1; MITF inh: 5.3; GPR151 confirm: 0.0; GPR119 counter: -1.1

What do the screens show for `O=C(C1CCN(C2CCN(Cc3ccc4c(c3)OCCO4)CC2)CC1)N1CCCC1`?
TEAD-YAP inh: 3.7; GPR151 activ: -0.6; FBW7 act: 0.0; MITF inh: -13.5

Results for C=CCn1cnc2c(nnn2-c2cc(C)cc(C)c2)c1=O ?
TEAD-YAP inh: -15.8; GPR151 activ: 9.4*; FBW7 act: 0.0; MITF inh: -7.9; GPR151 confirm: 1.2; GPR119 counter: 9.0

Results for C/C(=N\Nc1ccc(C(=O)O)cc1)c1cccc(Br)c1 ?
TEAD-YAP inh: -77.8; GPR151 activ: -1.7; FBW7 act: 0.1; MITF inh: 5.0

How did O=C(COc1ccccc1Br)NN=C1CCCCC1 do in these assays?
TEAD-YAP inh: -2.0; GPR151 activ: 9.7*; FBW7 act: -0.1; MITF inh: 14.3; GPR151 confirm: -1.2; GPR119 counter: -6.2

Results for COc1ccccc1C(=O)NNC(=O)c1cnccn1 ?
TEAD-YAP inh: 11.3; GPR151 activ: 1.4; FBW7 act: -1.3; MITF inh: 6.5

What do the screens show for `CN1CCCC(OC(=O)c2cc(Cl)ccc2Cl)C1` (stereo not given)?
TEAD-YAP inh: -5.7; GPR151 activ: -0.2; FBW7 act: -0.1; MITF inh: -6.2

What do the screens show for `Nc1c(C(=O)Nc2ccc(Br)cc2)nnn1Cc1cccc(Cl)c1`?
TEAD-YAP inh: 6.1; GPR151 activ: 0.2; FBW7 act: 0.2; MITF inh: 16.6

How did Cc1c(NC(=O)CSc2ccc(C(C)(C)C)cc2)c(=O)n(-c2ccccc2)n1C do in these assays?
TEAD-YAP inh: 10.1; GPR151 activ: 8.2*; FBW7 act: 0.0; MITF inh: 10.8; GPR151 confirm: -0.1; GPR119 counter: 0.2

How did COCCn1c(C)cc2c(c1=O)C(c1ccc(Cl)cc1Cl)C(C(=O)OC)=C(N)O2 (stereo not given) do in these assays?
TEAD-YAP inh: 0.3; GPR151 activ: 7.1*; FBW7 act: 0.1; MITF inh: 9.9; GPR151 confirm: 0.7; GPR119 counter: -6.0

Results for COc1ccc(-c2cc(C(F)(F)F)n3nc(C(=O)Nc4ccc(Cl)cc4C(F)(F)F)cc3n2)cc1 ?
TEAD-YAP inh: 8.4; GPR151 activ: 0.5; FBW7 act: 0.1; MITF inh: 10.8

What do the screens show for `Nc1cc(Sc2ccc(F)cc2)cc([N+](=O)[O-])c1`?
TEAD-YAP inh: -5.7; GPR151 activ: 5.1*; FBW7 act: -0.1; MITF inh: -0.8; GPR151 confirm: -0.2; GPR119 counter: -3.8

Results for NC(=O)COc1ccc(NC(=O)c2cncc(Br)c2)cc1 ?
TEAD-YAP inh: -12.9; GPR151 activ: 6.1*; FBW7 act: -0.3; MITF inh: -1.0; GPR151 confirm: -1.0; GPR119 counter: -14.7

Results for CC1=C(C#N)C(c2ccc(C(C)C)cc2)C(C#N)=C(C)N1 ?
TEAD-YAP inh: 4.0; GPR151 activ: 9.9*; FBW7 act: -0.1; MITF inh: -3.4; GPR151 confirm: 0.2; GPR119 counter: 11.2

What do the screens show for `Cc1ccc(CNC(=O)c2csnn2)cc1`?
TEAD-YAP inh: -3.1; GPR151 activ: 12.6*; FBW7 act: 0.3; MITF inh: 7.2; GPR151 confirm: 1.4; GPR119 counter: 6.8

Results for CCNC(=O)C(C)Oc1ccc(Cl)cc1C (stereo not given) ?
TEAD-YAP inh: 2.1; GPR151 activ: 5.5*; FBW7 act: 0.1; MITF inh: -8.4; GPR151 confirm: 0.5; GPR119 counter: 4.5

What do the screens show for `COc1ccc(/C=N/NC(=O)CNc2ccc3ccccc3c2)cc1Cl`?
TEAD-YAP inh: -11.8; GPR151 activ: -1.1; FBW7 act: 0.0; MITF inh: 15.2

Results for O=C(CN1C(=O)c2ccccc2C1=O)Nc1ccc(-c2ccc(NC(=O)CN3C(=O)c4ccccc4C3=O)cc2)cc1 ?
TEAD-YAP inh: 8.1; GPR151 activ: 0.7; FBW7 act: 0.2; MITF inh: -19.1

Results for Cc1cccc(CCNc2c(-c3ccccc3)c(=O)c2=O)c1 ?
TEAD-YAP inh: 12.8; GPR151 activ: 1.4; FBW7 act: 0.7; MITF inh: 2.3

How did O=C(Nc1cccnc1Cl)c1cnn2c(C(F)(F)F)cc(-c3cccs3)nc12 do in these assays?
TEAD-YAP inh: -0.2; GPR151 activ: -1.2; FBW7 act: -0.4; MITF inh: 3.0

How did O=C(Nc1ccc([N+](=O)[O-])cc1[N+](=O)[O-])c1ccccc1 do in these assays?
TEAD-YAP inh: -1.7; GPR151 activ: 0.4; FBW7 act: -0.1; MITF inh: 18.6

What do the screens show for `O=c1c2ccccc2cnn1CCOc1ccc(Cl)cc1`?
TEAD-YAP inh: -40.1; GPR151 activ: 4.9*; FBW7 act: -0.2; MITF inh: -4.5; GPR151 confirm: 0.2; GPR119 counter: -4.3

How did COc1ccc(S(=O)(=O)NCc2ccc(F)cc2)cc1 do in these assays?
TEAD-YAP inh: 10.0; GPR151 activ: 4.0; FBW7 act: 0.1; MITF inh: 6.8

What do the screens show for `Cc1cccc(-c2cnc(C)nc2C2CCCN(C(=O)CN(C)C)C2)c1` (stereo not given)?
TEAD-YAP inh: -1.3; GPR151 activ: 14.5*; FBW7 act: 0.0; MITF inh: -2.8; GPR151 confirm: 1.1; GPR119 counter: -1.0

What do the screens show for `Cc1c(C(=O)Nc2ccc3oc(-c4cccnc4)nc3c2)cccc1[N+](=O)[O-]`?
TEAD-YAP inh: -3.2; GPR151 activ: 11.2*; FBW7 act: 0.0; MITF inh: 13.7; GPR151 confirm: -0.8; GPR119 counter: 0.4

What do the screens show for `C=CCc1cc(C)ccc1OCCN1CCCC1`?
TEAD-YAP inh: -2.2; GPR151 activ: 2.3; FBW7 act: -0.1; MITF inh: 11.3

What do the screens show for `Cn1ccnc1SCc1cc(=O)c(OC(=O)c2ccccc2[N+](=O)[O-])co1`?
TEAD-YAP inh: 6.2; GPR151 activ: 5.8*; FBW7 act: 0.5; MITF inh: 12.3; GPR151 confirm: -0.5; GPR119 counter: 0.4

How did Cc1nnc2n1CCN(C(=O)c1ccccc1N(C)C)CC2 do in these assays?
TEAD-YAP inh: -6.3; GPR151 activ: 5.2*; FBW7 act: -0.1; MITF inh: -10.1; GPR151 confirm: 0.9; GPR119 counter: 4.4
